# Results published in the supplement of paper PMC10849652.
# Of roughly 7,900 targets only a part is listed; those with a hit were picked by preference. About 0.6% of all pairs of compound and target were hits. A number with no mark means an inactive call.
# How the values were obtained:
# Assay in all cases: log2 fold change, soluble protein after heating vs DMSO (PISA); higher = thermal stabilisation; K562 cells, 10 uM, 30 min; active = over 0.2 and 3.5 SD of the protein, either way, in both replicates (recomputed)
# erlotinib = compound: C#Cc1cccc(Nc2ncnc3cc(OCCOC)c(OCCOC)cc23)c1 [erlotinib]
# Outline: (§1)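 K562 cells (2×10^6 cells/mL) were treated with 10 μM compound for 30 min, and aliquots were heated for 3 min over 48°C-58°C. Pooled aliquots were extracted in PBS with 0.5% NP-40 at 4°C, and the supernatant after 21,000xg for 90 min was measured by TMTpro 16plex LC-MS/MS with channel sums equalised. Reported thermal stability, relative to control samples and from duplicates, is a log2 fold change.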
# [1] = compound: C/C(=N\NC(=O)C1=CC(=CC=C1)S(=O)(=O)N2CCOCC2)/C3=C(C=CC(=C3)Cl)O
# Outline: as §1
# [2] = compound: C1=CC(=C(C=C1Cl)C2=NC3=NC=CN=C3C(=N2)NC4=CC=NC=C4)F
# Outline: as §1
# [3] = compound: C1=CC(=CC=C1C2=NC3=C(N2)C=C(C=C3)C(=O)N)OC4=CC=C(C=C4)Cl
# Outline: as §1
# [4] = compound: C1=CC2=C(C=CC(=C2)/C=C\3/C(=O)NC(=NCC4=CC=CS4)S3)N=C1
# Outline: as §1
# [5] = compound: C1=CC2=NC=CN=C2C=C1/C=C/3\C(=O)NC(=O)S3
# Outline: as §1
# [6] = compound: C1=CC=C(C=C1)C2=NC(=C(N2)C3=CC=NC=C3)C4=CC(=C(C=C4)Cl)O
# Outline: as §1
# [7] = compound: C1=CC=C2C(=C1)C3=NNC4=CC=CC(=C43)C2=O
# Outline: as §1
# [8] = compound: C1CCN(C1)C(=O)NC2=CC=CC(=C2)NC3=NC=C(C(=N3)NCCC4=CN=CN4)Br
# Outline: as §1
# [9] = compound: C1CN(CCC1(CC2=CC=C(C=C2)Cl)N)C3=NC=NC4=C3C=CN4
# Outline: as §1
# UniProt Q92609, sequence (Q92609 whole entry, looked up): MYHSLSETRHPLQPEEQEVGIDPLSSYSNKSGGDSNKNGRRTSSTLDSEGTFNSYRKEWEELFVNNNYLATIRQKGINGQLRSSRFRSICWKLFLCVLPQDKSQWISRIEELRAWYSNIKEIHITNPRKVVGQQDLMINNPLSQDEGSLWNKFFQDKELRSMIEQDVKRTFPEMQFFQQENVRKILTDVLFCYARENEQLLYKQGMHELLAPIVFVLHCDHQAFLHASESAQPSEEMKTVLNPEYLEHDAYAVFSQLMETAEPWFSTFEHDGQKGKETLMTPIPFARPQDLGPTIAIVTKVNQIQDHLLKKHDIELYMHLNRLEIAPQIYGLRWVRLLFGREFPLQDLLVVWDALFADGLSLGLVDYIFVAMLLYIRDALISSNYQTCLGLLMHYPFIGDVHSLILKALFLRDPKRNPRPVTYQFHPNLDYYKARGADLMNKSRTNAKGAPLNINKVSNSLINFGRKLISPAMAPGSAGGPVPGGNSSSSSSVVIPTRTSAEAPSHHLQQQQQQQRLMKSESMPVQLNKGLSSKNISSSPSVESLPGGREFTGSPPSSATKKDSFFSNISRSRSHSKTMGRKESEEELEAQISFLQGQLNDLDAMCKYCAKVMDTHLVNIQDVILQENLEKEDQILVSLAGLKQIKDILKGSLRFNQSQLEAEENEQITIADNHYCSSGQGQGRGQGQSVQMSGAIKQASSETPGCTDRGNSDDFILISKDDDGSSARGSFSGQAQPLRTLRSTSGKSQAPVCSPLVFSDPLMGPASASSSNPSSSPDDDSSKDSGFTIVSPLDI
# UniProt Q9Y5X1, sequence (Q9Y5X1 whole entry, looked up): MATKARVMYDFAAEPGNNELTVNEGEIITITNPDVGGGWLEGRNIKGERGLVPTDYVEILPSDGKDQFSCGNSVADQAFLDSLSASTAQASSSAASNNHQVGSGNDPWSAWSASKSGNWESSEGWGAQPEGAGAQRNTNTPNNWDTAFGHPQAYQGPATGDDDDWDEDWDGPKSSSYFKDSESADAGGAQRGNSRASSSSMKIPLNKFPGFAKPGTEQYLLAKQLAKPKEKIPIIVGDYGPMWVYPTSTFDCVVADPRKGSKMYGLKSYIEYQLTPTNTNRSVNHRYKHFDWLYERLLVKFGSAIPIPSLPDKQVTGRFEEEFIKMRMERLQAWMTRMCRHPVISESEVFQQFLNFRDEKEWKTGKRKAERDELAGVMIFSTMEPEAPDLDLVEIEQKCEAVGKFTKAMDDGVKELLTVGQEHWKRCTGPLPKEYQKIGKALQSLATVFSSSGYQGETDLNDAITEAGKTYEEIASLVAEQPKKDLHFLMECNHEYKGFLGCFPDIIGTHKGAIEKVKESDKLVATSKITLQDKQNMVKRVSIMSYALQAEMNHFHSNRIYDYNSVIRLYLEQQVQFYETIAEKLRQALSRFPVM
# UniProt O15400, sequence (O15400 whole entry, looked up): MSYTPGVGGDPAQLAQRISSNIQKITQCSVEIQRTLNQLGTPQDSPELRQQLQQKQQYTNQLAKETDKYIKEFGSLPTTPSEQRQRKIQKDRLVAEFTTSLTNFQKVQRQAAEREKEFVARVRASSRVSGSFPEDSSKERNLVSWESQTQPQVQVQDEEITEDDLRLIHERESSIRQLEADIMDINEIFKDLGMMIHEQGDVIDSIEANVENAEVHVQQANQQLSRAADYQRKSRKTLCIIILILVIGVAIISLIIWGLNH
# UniProt Q96DW6, sequence (Q96DW6 whole entry, looked up): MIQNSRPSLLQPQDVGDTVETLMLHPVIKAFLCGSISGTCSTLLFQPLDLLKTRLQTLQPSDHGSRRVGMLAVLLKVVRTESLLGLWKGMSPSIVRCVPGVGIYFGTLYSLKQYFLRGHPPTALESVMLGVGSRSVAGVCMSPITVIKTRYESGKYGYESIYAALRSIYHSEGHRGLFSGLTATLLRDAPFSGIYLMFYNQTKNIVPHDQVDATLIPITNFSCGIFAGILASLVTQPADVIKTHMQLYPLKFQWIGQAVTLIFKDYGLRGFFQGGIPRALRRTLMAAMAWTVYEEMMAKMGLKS
# UniProt Q9Y6I9, sequence (Q9Y6I9 whole entry, looked up): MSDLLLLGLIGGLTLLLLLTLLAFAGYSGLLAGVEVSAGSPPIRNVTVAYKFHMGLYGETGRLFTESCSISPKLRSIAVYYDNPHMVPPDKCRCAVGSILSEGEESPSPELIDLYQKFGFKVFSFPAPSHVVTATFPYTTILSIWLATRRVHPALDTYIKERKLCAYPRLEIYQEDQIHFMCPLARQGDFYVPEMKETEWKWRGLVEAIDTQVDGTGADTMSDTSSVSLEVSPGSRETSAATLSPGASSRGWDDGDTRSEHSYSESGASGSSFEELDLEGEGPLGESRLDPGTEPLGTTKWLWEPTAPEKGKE
# UniProt Q13428, sequence (Q13428 whole entry, looked up): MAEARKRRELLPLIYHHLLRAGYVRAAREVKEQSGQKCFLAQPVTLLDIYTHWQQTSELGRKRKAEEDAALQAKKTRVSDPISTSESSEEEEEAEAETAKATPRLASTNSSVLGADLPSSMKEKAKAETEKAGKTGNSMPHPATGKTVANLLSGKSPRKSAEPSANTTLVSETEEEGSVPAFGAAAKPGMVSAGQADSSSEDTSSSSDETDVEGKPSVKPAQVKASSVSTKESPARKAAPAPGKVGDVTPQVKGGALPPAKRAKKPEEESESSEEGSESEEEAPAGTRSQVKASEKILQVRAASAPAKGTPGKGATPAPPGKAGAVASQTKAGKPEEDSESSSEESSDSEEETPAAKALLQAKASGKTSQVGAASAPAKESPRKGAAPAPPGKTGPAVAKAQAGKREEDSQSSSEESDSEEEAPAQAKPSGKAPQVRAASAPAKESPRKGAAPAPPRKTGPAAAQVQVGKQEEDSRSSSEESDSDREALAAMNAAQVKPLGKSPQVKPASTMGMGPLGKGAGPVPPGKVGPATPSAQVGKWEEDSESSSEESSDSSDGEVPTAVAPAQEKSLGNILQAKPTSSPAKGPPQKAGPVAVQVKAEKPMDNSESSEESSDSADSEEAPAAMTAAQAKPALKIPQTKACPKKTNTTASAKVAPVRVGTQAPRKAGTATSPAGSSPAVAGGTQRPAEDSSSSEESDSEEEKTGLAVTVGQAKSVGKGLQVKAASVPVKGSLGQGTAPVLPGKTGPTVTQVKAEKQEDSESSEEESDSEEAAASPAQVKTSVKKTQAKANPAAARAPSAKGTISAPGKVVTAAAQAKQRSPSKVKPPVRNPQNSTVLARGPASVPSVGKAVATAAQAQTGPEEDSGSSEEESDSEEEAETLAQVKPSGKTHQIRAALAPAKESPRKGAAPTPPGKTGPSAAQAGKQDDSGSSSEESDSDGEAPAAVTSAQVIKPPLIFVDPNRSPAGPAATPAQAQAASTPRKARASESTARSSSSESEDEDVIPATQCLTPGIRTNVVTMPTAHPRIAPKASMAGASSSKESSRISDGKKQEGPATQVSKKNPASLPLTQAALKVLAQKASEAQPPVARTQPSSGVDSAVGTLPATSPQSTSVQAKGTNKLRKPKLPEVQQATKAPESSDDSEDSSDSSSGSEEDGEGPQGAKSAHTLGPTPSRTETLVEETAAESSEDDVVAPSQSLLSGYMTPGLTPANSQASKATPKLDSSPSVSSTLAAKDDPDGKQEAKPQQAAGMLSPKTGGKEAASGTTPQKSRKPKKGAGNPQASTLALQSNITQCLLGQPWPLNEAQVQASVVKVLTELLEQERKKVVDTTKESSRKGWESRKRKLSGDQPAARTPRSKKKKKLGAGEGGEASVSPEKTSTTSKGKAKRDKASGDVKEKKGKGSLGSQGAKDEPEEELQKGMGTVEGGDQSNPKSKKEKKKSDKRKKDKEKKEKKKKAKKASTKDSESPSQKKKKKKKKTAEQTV
# UniProt Q99805, sequence (Q99805 whole entry, looked up): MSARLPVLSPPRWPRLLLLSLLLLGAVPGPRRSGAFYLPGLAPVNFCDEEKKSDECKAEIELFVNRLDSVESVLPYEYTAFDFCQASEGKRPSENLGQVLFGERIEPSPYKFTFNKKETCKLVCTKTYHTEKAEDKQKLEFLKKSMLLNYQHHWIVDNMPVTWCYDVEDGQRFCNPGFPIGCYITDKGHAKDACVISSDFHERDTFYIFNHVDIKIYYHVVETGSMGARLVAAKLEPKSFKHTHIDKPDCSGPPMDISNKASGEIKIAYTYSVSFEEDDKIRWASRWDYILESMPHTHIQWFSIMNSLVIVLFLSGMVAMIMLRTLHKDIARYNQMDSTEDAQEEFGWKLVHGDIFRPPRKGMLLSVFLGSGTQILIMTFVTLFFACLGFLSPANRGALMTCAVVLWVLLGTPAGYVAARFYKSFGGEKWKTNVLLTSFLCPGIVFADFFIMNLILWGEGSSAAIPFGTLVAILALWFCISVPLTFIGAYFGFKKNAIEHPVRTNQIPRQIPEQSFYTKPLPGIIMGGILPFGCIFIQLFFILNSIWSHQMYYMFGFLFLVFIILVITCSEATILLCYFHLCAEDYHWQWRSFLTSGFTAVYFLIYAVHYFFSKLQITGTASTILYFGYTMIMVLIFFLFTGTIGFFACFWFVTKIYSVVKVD
# UniProt P08579, sequence (P08579 whole entry, looked up): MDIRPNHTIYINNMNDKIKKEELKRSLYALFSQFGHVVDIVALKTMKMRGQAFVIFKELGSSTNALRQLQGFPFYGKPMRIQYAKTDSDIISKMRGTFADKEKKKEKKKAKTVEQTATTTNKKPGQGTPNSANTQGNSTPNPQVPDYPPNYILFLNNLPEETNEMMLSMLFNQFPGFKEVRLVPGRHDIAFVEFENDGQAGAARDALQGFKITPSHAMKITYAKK
# UniProt O75494, sequence (O75494 whole entry, looked up): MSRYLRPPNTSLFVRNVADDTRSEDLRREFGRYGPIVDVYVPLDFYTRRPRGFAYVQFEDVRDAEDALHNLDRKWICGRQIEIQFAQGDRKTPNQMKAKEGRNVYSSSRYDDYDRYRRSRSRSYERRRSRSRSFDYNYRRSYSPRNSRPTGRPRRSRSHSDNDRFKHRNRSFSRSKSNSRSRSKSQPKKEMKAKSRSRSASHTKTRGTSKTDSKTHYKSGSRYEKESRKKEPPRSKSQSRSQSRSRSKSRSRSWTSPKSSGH
Target,log2 fold change (erlotinib),log2 fold change [1],log2 fold change [2],log2 fold change [3],log2 fold change [4],log2 fold change [5],log2 fold change [6],log2 fold change [7],log2 fold change [8],log2 fold change [9]
TK1 (UniProt P04183),-0.029,0.004,0.044,0.017,-0.02,-0.012,-0.03,-0.011,-0.028,0.046
SLC27A4 (UniProt Q6P1M0),0.039,0.013,-0.023,0.032,0.082,-0.02,0.002,0.061,-0.017,0.062
SUMO1 (UniProt P63165),-0.126,0.167,0.006,-0.06,0.182,0.043,0.045,-0.06,0.211,0.033
SRSF7 (UniProt Q16629),0.083,-0.043,-0.292,0.063,-0.154,-0.032,-0.135,-0.037,0.084,-0.063
TCOF1 isoform 4 (UniProt Q13428),0.035,-0.005,-0.005,-0.008,-0.002,0.014,-0.024,-0.001,-0.043,-0.107
TAF9 (UniProt Q16594),-0.007,-0.003,-0.036,0.014,-0.027,0.019,-0.04,-0.032,-0.024,0.02
SLC27A2 (UniProt O14975),0,0.057,0.054,0.032,0.101,0.005,0.108,0.018,-0.001,0.035
SMC5 (UniProt Q8IY18),-0.041,0.091,-0.091,0.04,0.014,0.005,-0.017,-0.141,0.042,0.116
SP3 (UniProt Q02447),0.034,-0.028,0,0.059,0.003,-0.051,-0.053,-0.066,-0.065,-0.1
SPART (UniProt Q8N0X7),0.024,0.008,0.057,0.008,0.07,0.002,-0.008,-0.014,-0.033,-0.055
STX7 (UniProt O15400),0.02,-0.029,0.02,0.021,-0.02,0.02,-0.009,-0.007,0,0.056
TBC1D5 isoform 2 (UniProt Q92609),0.019,0.111,-0.03,-0.041,0.044,0.032,-0.049,0.027,-0.003,-0.078
SNX9 (UniProt Q9Y5X1),-0.005,0.047,-0.004,-0.024,0.004,0.014,-0.006,-0.011,-0.01,0.028
SRRM2 (UniProt Q9UQ35),0.067,0.095,-0.136,0.07,-0.123,0.014,-0.044,-0.073,-0.061,-0.128
SNX1 (UniProt Q13596),0.048,0.034,0.009,0.055,0.005,-0.035,-0.024,-0.118,0.017,-0.03
SLC35A1 (UniProt P78382),0.014,-0.126,0.05,-0.008,0.082,-0.017,-0.043,-0.061,-0.052,0.077
SLC9A6 isoform 2 (UniProt Q92581),-0.024,0.014,0.053,0.026,-0.009,0.029,-0.04,-0.056,-0.013,0.031
SLC25A38 (UniProt Q96DW6),0.007,-0.001,-0.023,-0.036,0.129,0.054,0.023,0.005,-0.005,0.055
TEX264 (UniProt Q9Y6I9),0.099,0.024,0.034,0.769 (active),0.325,0,0.203,0.349,0.033,0
SNRPB2 (UniProt P08579),-0.032,-0.056,-0.01,-0.019,-0.034,0.042,-0.054,-0.015,0.057,-0.026
TM9SF2 (UniProt Q99805),0.012,0.025,0.037,-0.006,0.027,-0.021,0.04,0.009,-0.04,0.063
SNW1 (UniProt Q13573),-0.047,-0.028,-0.029,0.036,-0.015,0.045,-0.051,-0.001,0.001,0.002
SRSF10 (UniProt O75494),0.004,-0.284,-0.701 (active),0.035,-0.044,0.048,-0.148,-0.022,0.063,-0.135
SNX5 (UniProt Q9Y5X3),0.033,0.09,0.042,0.022,0.057,-0.024,-0.05,-0.038,0.077,-0.009
SMG1 (UniProt Q96Q15),0.012,0.101,0.066,-0.012,-0.029,0,-0.088,0.049,-0.054,0.066
SLC25A4 (UniProt P12235),0.007,-0.016,0.035,-0.009,-0.004,0.042,0.045,-0.076,-0.019,0.021
TM9SF4 (UniProt Q92544),-0.015,0.011,-0.006,0.052,-0.054,-0.002,0.008,0.038,-0.012,0.066
